# From PubChem BioAssay (NCI)
# Several values for one entry are separate records, joined by “and”; a condition that tells them apart may be missing. Equal entries are not always repeated. The panel holds about 83,000 compounds, 20% with a hit somewhere; the sample as a whole holds those more often.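 Growth was measured after 48 h exposure to one concentration of compound in 96-well plates. Values under 10 count as active.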 Values without a mark were called inactive. Activity calls are given as the source filed them.
# Test system: MDA-MB-468 breast
# Test: NCI-60 one-dose screen, 48 h (100 = growth as untreated, 0 = no growth, -100 = all killed)
# Conditions: 10 µM unless noted
row,Compound,growth
1,CS(=O)(=O)Nc1cc(-c2ccc3ncnc(Nc4c(Cl)ccc5c4OCO5)c3c2)cnc1Cl,-74.3% (active)
2,Cc1cc(/C=C/c2ccc3cc(N(C)C)ccc3[n+]2C)c(C)n1-c1ccccc1,-81.9% (active)
3,O=C(O)CSc1ccc(NCc2oc(CO)cc(=O)c2O)cc1,108%
4,OCc1ccccn1,99.9%
5,C=C(C)[C@@H]1CCC[C@]2(COS(=O)(=O)c3ccc(C)cc3)CC[C@]3(C)[C@@H](CC[C@@H]4[C@@]5(C)CCCNC(C)(C)[C@@H]5CC[C@]43C)[C@@H]12,-78.2% (active)
6,CCOC(=O)C(=Cc1c(-c2ccccc2)[nH]c2ccccc12)C(=O)OCC,12.8%
7,CCN(CC)CCCC(C)Nc1cnc(C(=O)Nc2cc(F)cc3cccnc23)cn1 (stereo not given),6.24% (active) and -66.3% (active)
8,CCN(CC)CCCC(C)N(Cc1ccccc1)CC(O)c1ccc(Cl)cc1 (stereo not given),91.2% and 104%
9,O=C(O)c1cn(C2CC2)c2cc(N3CCN(C(=O)CSc4nc(NS(=O)(=O)c5ccccc5)cc(=O)[nH]4)CC3)c(F)cc2c1=O,98.7%
10,COc1ccc2c(c1)c(-c1noc(C(=O)c3cn(C)c4ccc(Br)cc34)n1)cn2C,120%
11,O=C(Nc1ccc(NC(=O)c2cc(=O)[nH]c3ccccc23)cc1)Nc1cccc(Cl)c1,64.4%
12,N#Cc1c(-c2ccc(Cl)cc2)nc(NN=Cc2ccco2)nc1N1CCOCC1,30.9%
13,Cc1nc(N2CCOCC2)sc1S(N)(=O)=O,97%
14,CC1(C)C2CCC1(C)C1(C2)OCCS1 (stereo not given),89.8%
15,C=C(C)[C@@H]1CC[C@]2(C(=O)NCC(=O)O)CC[C@]3(C)[C@H](CC[C@@H]4[C@@]5(C)Cc6c([nH]c7ccccc67)C(C)(C)[C@@H]5CC[C@]43C)[C@@H]12,118%
16,C/C(=C(/c1ccccc1)c1ccc(OCC(O)CNCCN2CCOCC2)cc1)c1ccccc1 (stereo not given),53.1%
17,NC(=O)c1c(OCc2c(F)cc(Br)cc2F)nsc1NC(=O)NCCCCN1CCCC1,-57.8% (active)
18,Cc1ccc(NC(=O)c2ccc(CN3CCN(C)CC3)cc2)cc1Nc1nc(-c2cccnc2)cs1,25.5%
19,COc1cccc2c1C=C1CCCCC3=Cc4c(OC)cccc4OC13O2,19%
20,C#C[C@]1(O)CC[C@H]2[C@@H]3CC=C4c5sc(Nc6ccncc6)nc5CC[C@]4(C)[C@H]3CC[C@@]21C,-26.2% (active)

row,Compound,growth
1,COCC(=O)Oc1cc(-c2ccc(C)cc2C)c(OC(=O)COC)c(-c2ccc(C)cc2C)c1,-0.64% (active)
2,CCN(CC)CCCN1C(=O)c2c(c(C)c3c(oc4cc(O)ccc43)c2C)C1=O,102%
3,COc1ccc(C2C(C#N)=C(N)Oc3n[nH]c(-c4cccs4)c32)cc1I (stereo not given),86.8%
4,CCOc1nc(-c2ccccc2)cc2c(O)c(C(=O)n3nc(C)cc3C)[nH]c(=O)c12,99.1%
5,O=C1CCCC2=C1C(c1c[nH]c3ccc(Br)cc13)Cc1cc(Br)ccc1N2 (stereo not given),-6.51% (active)
6,Cc1ccc(S(=O)(=O)n2cc(C(=O)C(=O)N3CCOCC3)c3ccccc32)cc1,90.4%
7,COc1cc(/C=C/C(=O)c2c(C)oc3nc[nH]c(=O)c23)cc(OC)c1OC,64.3%
8,COc1cccc(-c2nc3sccn3c2-c2ccnc(NCCNS(=O)(=O)c3ccc(C(F)(F)F)cc3)c2)c1,41.7%
9,O=C(/C=C/C12c3ccccc3C(c3ccccc31)C1C(=O)NC(=O)C12)c1ccc(Cl)cc1 (stereo not given),-19.5% (active)
10,COc1ccc(C(=O)/C=C/c2ccc(Oc3nc(NCCO)nc(N4CCOCC4)n3)c(OC)c2)cc1,63.4%
11,COc1cc2oc3cc(C)oc(=O)c3c2cc1OC,91%
12,O=C(NC1CC1)c1ccc(-c2nc3ccc4[nH]ncc4c3c3c2CCCC3)cc1,8.81% (active)
13,CCN(CC)c1ccc2c(c1)Oc1nc(N)c(C#N)c(N)c1C2Sc1ccc(SC)cc1 (stereo not given),-37.4% (active)
14,COc1cc2c(cc1OC)C(=O)C(Br)CC2 (stereo not given),24.7%
15,CC(=O)Nc1c(C)cc(C)cc1C,108%
16,COc1ccc(/C=C/C(=O)c2cc3c(N)c(C(=O)Nc4cccc(Cl)c4C)sc3nc2C)cc1,17.1%
17,CS(=O)(=O)c1nccc(-c2c(-c3ccc(F)c(OCc4ccccc4)c3)nc3sccn23)n1,-68.8% (active)
18,O=C1Nc2ccc(Br)cc2/C1=N\c1nnc(-c2ccc(Cl)cc2)o1,51.8%
19,O=c1sn(-c2cccc3ccccc23)c(=O)n1Cc1ccccc1,106%
20,CCOC(=O)c1c(C)c2c(n1C)CSc1cc(C(=O)c3ccccc3)c(=O)[nH]c1-2,96.6% [100 µM]
